HSF1 inh: HSF1 inhibition; AID 2098; NIH3T3-HGL HSE-luciferase, MG132-induced, luminescence 8 h; hits give low values; activity change, negative = inhibition, % at 7.5 µM (by protocol); 300,000 tested, 0.77% active;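 active = more than half of replicate wells show activity change below -50%, luminescence cut by over half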;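 note: luciferase reports HSF-1 transcriptional activity via heat shock element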
TWEAK-Fn14 inh: inhibitors of TWEAK-Fn14 interaction signaling. TWEAK-stimulated Fn14 reporter cells, luciferase luminescence, 8 h. inhibition, % at 10 µM. 360,000 tested, 2% active; in the data active = inhibition above about 50%
TROY signal inh: TROY signaling inhibition; Q293 LMP1-TROYcd NF-kB luciferase reporter, 4 h; inhibition, % at 10 µM; 360,000 tested, 0.98% active; AID 1347056;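 active = compounds whose plate-normalised and pattern-corrected inhibition of the luciferase reporter signal at the single screening dose is 50% or more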
EBV LMP1 NFkB: Epstein-Barr LMP1 NF-kappaB reporter inhibition; LMP1-induced NF-kappaB luciferase reporter cells, luminescence; inhibition, % at 12.5 µM; 350,000 tested, 0.69% active; in the data active = inhibition above about 41%
HSF1 activator: increases HSF-1 driven luciferase reporter signal. NIH3T3-HGL HSF-1 luciferase reporter, MG132, 8 h; 100% = twice DMSO control signal. activation, % at 9 µM. 300,000 tested, 1.7% active. AID 504408;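 active = mean replicate activation of at least 50% with a set share of replicates each reaching 50%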
LGR2 inh: Drosophila LGR2 receptor signaling inhibition. HEK293 LGR2, CRE-luciferase, bursicon-stimulated, 4 h. inhibition, % at 9.99 µM. 380,000 tested, 0.35% active;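 active = drop in luminescence signal, shown as inhibition above about 50% in the replicate tests, limit read from the data, passing the limit was not always enough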;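 note: agonist challenge used bursicon conditioned medium at about half maximal strength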
A number is an active result; i = inactive; nt = no result shown. A selection: hits, their analogues and other compounds. The true share with any hit is near 3.6%.

SMILES | HSF1 inh | TWEAK-Fn14 inh | TROY signal inh | EBV LMP1 NFkB | HSF1 activator | LGR2 inh
CO[C@@H]1CN(C)C(=O)c2cc(NC(=O)c3ccno3)ccc2OC[C@H](C)N(S(C)(=O)=O)C[C@@H]1C | nt | nt | nt | nt | nt | i
CCNC(=O)C[C@H]1C=C[C@H](NS(=O)(=O)c2ccc(F)cc2)[C@@H](CO)O1 | nt | nt | nt | nt | nt | i
C[C@@H]1CN([C@@H](C)CO)C(=O)c2cc(C#CCN(C)C)cnc2O[C@H]1CN(C)Cc1ccccc1 | nt | nt | nt | nt | nt | i
CO[C@@H]1CN(C)C(=O)c2ccc(NS(=O)(=O)c3ccccc3C)cc2OC[C@@H](C)N(C)C[C@H]1C | nt | nt | nt | nt | nt | i
Cc1ccc(C)c2[nH]c(=O)c(CN(Cc3cccs3)C(=S)NCc3ccco3)cc12 | i | i | i | i | 77 | i
CCCC#Cc1cnc2c(c1)C(=O)N([C@@H](C)CO)C[C@@H](C)[C@@H](CN(C)Cc1ccccc1)O2 | nt | nt | nt | nt | nt | i
COc1ccc(C2=NOC(C(=O)Nc3c(C)n(C)n(-c4ccccc4)c3=O)C2)cc1OC (configuration not stated) | -73.4 | i | i | i | i | i
Cc1noc(C)c1NC(=O)Nc1cccc2c1O[C@@H](CN(C)Cc1ccc(C(=O)Nc3ccccc3N)cc1)[C@@H](C)CN([C@H](C)CO)C2=O | nt | nt | nt | nt | nt | i
C[C@@H]1CN([C@@H](C)CO)C(=O)c2cc(-c3cccc(C#N)c3)cnc2O[C@H]1CN(C)C(=O)c1cnccn1 | nt | nt | nt | nt | nt | i
Cc1nn(-c2ccccc2)c(Cl)c1CN(C(=O)CCl)c1ccc(Cl)cc1 | -86 | i | i | i | i | i
CCOC(=O)C1(Cc2ccc(OC)cc2)CCN(C(=O)c2cc3ccccc3[nH]2)CC1 | i | i | i | i | 77.3 | i
COc1ccccc1-c1cc(C(F)(F)F)nc(S(=O)(=O)CCCC(=O)Nc2cccnc2Cl)n1 | nt | 82 | 62 | i | nt | nt
Cc1ccsc1/C=N/Nc1cccc(C(=O)O)c1 | -54.0 | i | i | 66.2 | i | 87.6
CCOC(=O)N1C/C(=C\c2ccccc2)C(=O)/C(=C/c2ccccc2)C1 | i | i | 73.7 | i | i | i
O=C(NCCCSc1ccccc1)c1cc(Br)ccc1O | i | 51 | i | i | i | i
O=C(Nc1ccccc1)c1cc(C2CCCN(C(=O)C/C=C/c3ccccc3)C2)on1 (configuration not stated) | nt | i | i | nt | nt | i
CC=Cc1ccc2n(c1=O)C[C@H]1[C@H](CO)[C@@H](C(=O)NC3CCC3)N(CCC)[C@@H]21 (mixture of isomers) | nt | nt | nt | nt | nt | i
CCc1nn(C(C)C(=O)NCCc2ccccc2)c(=O)c2cc3occc3n12 (configuration not stated) | i | i | i | i | i | i
COc1ccc(CCNC(=O)c2cc3c(=O)n4ccccc4nc3n(Cc3ccco3)c2=N)cc1OC | i | 96 | 62 | i | i | i
Fc1ccc(-c2cnn3c(-c4ccncc4)ccnc23)cc1 | i | 61 | i | i | i | i
C[n+]1c2n(c3ccccc31)N=C(c1ccc(-c3ccccc3)cc1)CS2 | i | 54 | i | i | i | i
CC(=O)N1CCC(C(=O)Nc2ccccc2)(N(Cc2ccccc2)C(=O)c2cccnc2)CC1 | i | i | 50.5 | i | i | nt
CC(=O)Nc1cccc(-c2cnc(N)c(C(=O)c3cccnc3)n2)c1 | nt | 82 | i | 49 | nt | nt
C[C@H](O)C#Cc1cnc2c(c1)C(=O)N([C@H](C)CO)C[C@H](C)[C@@H](CN(C)Cc1ccc(-c3ccccc3)cc1)O2 | nt | nt | nt | nt | nt | i
CC(C)NC(=O)Nc1ccc2c(c1)CC(=O)N([C@@H](C)CO)C[C@@H](C)[C@H](CN(C)Cc1ccc(Oc3ccccc3)cc1)O2 | nt | nt | nt | nt | nt | i
SMILES | HSF1 inh | TWEAK-Fn14 inh | TROY signal inh | EBV LMP1 NFkB | HSF1 activator | LGR2 inh
CC(=O)N(C)C[C@H]1Oc2ncc(C#Cc3ccncc3)cc2C(=O)N([C@@H](C)CO)C[C@@H]1C | nt | nt | nt | nt | nt | i
C[C@@H]1CN([C@@H](C)CO)C(=O)c2cc(C#Cc3cccnc3)cnc2O[C@@H]1CN(C)C(=O)CC1CC1 | nt | nt | nt | nt | nt | i
COc1cc(/C=C2\SC(=O)N(CCN)C2=O)ccc1OS(=O)(=O)c1cc(C)ccc1C | i | i | i | i | i | 81.9
CC1(C)CC(=O)c2c(O)cc(OCc3ccc(Br)cc3)cc2O1 | i | i | i | i | i | i
Clc1ccc(-n2nnnc2Sc2ncnc3sccc23)cc1 | i | 75 | 70 | 51 | 129 | i
CCCC(=O)c1cc2ccccc2oc1=O | i | i | i | i | i | nt
Cc1ccccc1NC(=S)C1=C(O)c2sccc2N(C)S1(=O)=O | i | i | i | i | 58.0 | nt
COc1cccc(C#Cc2ccc3c(c2)O[C@@H](CN(C)C)[C@H](C)CN([C@H](C)CO)S3(=O)=O)c1 | nt | nt | nt | nt | nt | i
CCC(C)[C@H](N)c1nnc(SCC(=O)Nc2cccc(Cl)c2)o1 (some centres not stated) | i | i | i | i | 108 | nt
Cc1noc(C)c1CSc1ncnc2sc3c(c12)CCC3 | -73 | nt | nt | nt | i | nt
C=CCN1C(=O)c2cccc3c(N4CCCCC4)ccc(c23)C1=O | i | i | i | i | i | i
CCOC(=O)Cn1c(=O)oc2cc(S(=O)(=O)N3CCN(C(=O)c4ccco4)CC3)ccc21 | i | i | i | i | 71 | i
c1ccc2c(c1)oc1c(Nc3ccc(CN4CCOCC4)cc3)ncnc12 | i | 75.4 | 51.9 | i | i | nt
O=C(N/N=C/c1ccc(Cl)c([N+](=O)[O-])c1)c1cc(-c2ccccc2)nc2ccccc12 | i | i | i | i | 128 | i
CCOc1ccc(NC(=S)Nc2ccc(OCc3ccccc3)cc2)cc1 | i | i | i | i | i | i
COc1cccc(NC(=O)c2ccc3c(c2)OCO3)c1 | i | i | i | i | i | i
CO[C@@H]1CN(C)C(=O)c2ccc(NC(=O)C3CC3)cc2OC[C@H](C)N(C(=O)CN2CCOCC2)C[C@H]1C | nt | nt | nt | nt | nt | i
Cc1ccc(C(=O)NCCn2cc(SCC(=O)N3CCOCC3)c3ccccc32)cc1 | i | 86 | 78 | i | i | i
COc1ccc(-c2ccc3n(c2=O)C[C@H]2[C@H](CO)[C@@H](C(=O)N(C)C)N(CC4CCCC4)[C@@H]32)cc1 | nt | nt | nt | nt | nt | i
O=C(OCCN1C(=O)c2cccc3c(N4CCOCC4)ccc(c23)C1=O)c1ccccc1Cl | i | 104.1 | 73.4 | i | i | 75.6
O=C(Nc1ccc(NC(=O)C2CC2)cc1)c1ccco1 | i | i | i | i | i | i
Cc1ccc(S(=O)(=O)N2CCC(C(=O)NCCCn3ccnc3)CC2)cc1 | i | i | i | i | i | i
Cc1ccccc1C(=O)Oc1cc(N)n(S(=O)(=O)c2ccccc2)n1 | i | 55 | i | i | i | i
COc1ccc(OCC(=O)NNC(=O)C(=O)Nc2cc(OC)ccc2OC)cc1 | i | i | i | i | i | i
C[C@H]1CN([C@@H](C)CO)S(=O)(=O)c2ccc(-c3ccccc3)cc2O[C@@H]1CN(C)C(=O)C1CCC1 | nt | nt | nt | nt | nt | i
C[C@H]1CN([C@@H](C)CO)C(=O)Cc2cc(NS(=O)(=O)c3ccccc3)ccc2O[C@H]1CN(C)Cc1ccc(C(=O)O)cc1 | nt | nt | nt | nt | nt | i

High-throughput results as filed in PubChem BioAssay.
